What all share (parameters): scale not given: direction of the effect not stated beside the values
In assay [1] the target is Protein translocase subunit SecA (Escherichia coli (strain K12)) (UniProt P10408). Kind of assay: Assay to Identify E. coli SecA ATPase Inhibitors. It is filed as functional. Particulars: 30 µM.
The target in assay [2] is T1, Ubiquitin-activating enzyme e1, putative (Leishmania donovani (strain BPK282A1)) (UniProt E9BSI1).
T1 sequence (whole entry): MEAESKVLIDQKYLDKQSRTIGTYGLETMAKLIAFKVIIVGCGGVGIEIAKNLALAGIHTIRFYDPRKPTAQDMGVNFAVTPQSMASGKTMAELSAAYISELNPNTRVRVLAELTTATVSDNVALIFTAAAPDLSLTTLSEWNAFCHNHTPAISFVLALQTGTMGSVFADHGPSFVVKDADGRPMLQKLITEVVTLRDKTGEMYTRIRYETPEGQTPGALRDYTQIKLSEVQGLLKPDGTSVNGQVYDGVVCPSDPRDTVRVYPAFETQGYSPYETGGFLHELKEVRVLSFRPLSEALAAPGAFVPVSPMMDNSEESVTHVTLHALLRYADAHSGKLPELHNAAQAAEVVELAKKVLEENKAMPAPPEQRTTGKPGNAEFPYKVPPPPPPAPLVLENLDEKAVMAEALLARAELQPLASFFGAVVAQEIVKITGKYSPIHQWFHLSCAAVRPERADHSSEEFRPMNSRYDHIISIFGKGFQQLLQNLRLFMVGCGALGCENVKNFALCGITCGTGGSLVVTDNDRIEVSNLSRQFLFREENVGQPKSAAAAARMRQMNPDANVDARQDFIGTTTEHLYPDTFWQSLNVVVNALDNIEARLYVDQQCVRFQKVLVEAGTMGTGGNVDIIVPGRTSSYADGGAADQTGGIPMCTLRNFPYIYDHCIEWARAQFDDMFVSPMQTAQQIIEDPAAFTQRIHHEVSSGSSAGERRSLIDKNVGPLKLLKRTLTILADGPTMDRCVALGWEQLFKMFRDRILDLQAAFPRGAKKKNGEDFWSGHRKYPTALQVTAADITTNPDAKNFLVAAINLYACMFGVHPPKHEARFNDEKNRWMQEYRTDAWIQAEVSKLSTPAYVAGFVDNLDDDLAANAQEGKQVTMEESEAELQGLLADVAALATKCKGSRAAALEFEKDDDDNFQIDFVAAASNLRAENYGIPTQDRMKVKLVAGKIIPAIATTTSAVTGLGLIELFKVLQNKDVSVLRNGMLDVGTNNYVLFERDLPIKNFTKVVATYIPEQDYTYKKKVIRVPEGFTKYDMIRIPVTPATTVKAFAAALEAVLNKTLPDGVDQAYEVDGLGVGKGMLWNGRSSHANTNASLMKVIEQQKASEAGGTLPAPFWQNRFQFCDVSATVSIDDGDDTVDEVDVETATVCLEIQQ
The experiment in a line: Leishmania donovani Ubiquitin Activating Enzyme (LdE1). It is filed as functional. The following applies: 30 µM.

The target in assay [3] is AMP-activated protein kinase, AMPK (Homo sapiens) (UniProt P54646+O43741+P54619+Q9UGJ0+Q9Y478+Q13131+Q9UGI9). The experiment in a line: AMP-dependent Kinase enzyme assay. An in vitro enzyme assay that detects ADP turnover that is directly proportional to AMPK activity. This uses naive AMPK that is activated during the assay with MK-8722. It is filed as functional. Particulars: 30 µM.

The target in assay [4] is Sialic acid-binding Ig-like lectin 9 (Homo sapiens) (UniProt Q9Y336). The experiment in a line: Hs-Siglec9 ALPHAscreen SOP 20170721. The following applies: 10 µM. A general note: In Alpha technology, singlet oxygen from a donor bead excites a nearby acceptor bead.
Assay [5] relates to Trypanosoma cruzi. The experiment in a line: Trypanosoma cruzi phosphomannomutase and mannose-1-phosphate guanylyltransferase assay. The following applies: 10 µM. The assay is classed as functional.
Assay [6] has as its target T2, Arginase-2, mitochondrial (Homo sapiens) (UniProt P78540).
T2 sequence (whole entry): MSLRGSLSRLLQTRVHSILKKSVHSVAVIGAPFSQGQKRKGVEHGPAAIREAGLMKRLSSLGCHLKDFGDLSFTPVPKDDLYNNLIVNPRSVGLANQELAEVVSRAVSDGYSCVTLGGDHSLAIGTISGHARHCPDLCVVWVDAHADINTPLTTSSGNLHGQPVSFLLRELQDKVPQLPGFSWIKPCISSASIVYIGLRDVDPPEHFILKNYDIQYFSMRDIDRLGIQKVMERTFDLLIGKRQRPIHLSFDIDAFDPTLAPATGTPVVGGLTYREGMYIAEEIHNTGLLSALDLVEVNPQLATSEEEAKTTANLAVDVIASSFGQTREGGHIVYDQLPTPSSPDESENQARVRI
Kind of assay: in vitro enzyme assay to detect the production of urea directly proportional to the activity of Arginase II. Note: in the data most compounds retested in dose-response had high values. The assay is classed as functional. Particulars: 33.3 µM.

Assay [7] addresses T3, Proteasome subunit beta (Trypanosoma cruzi) (UniProt O96673).
T3 sequence (whole entry): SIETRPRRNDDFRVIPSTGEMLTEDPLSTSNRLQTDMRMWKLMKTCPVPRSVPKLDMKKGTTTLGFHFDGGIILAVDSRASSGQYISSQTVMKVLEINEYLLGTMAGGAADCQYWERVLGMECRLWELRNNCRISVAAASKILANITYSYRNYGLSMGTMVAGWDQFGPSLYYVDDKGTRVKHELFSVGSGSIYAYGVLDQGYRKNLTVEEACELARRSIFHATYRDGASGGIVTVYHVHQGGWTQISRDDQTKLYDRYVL
Kind of assay: Trypanosoma cruzi proteasome chymotrypsin-like activity (TcProtChymo) assay. Note: in the data most compounds retested in dose-response had high values. It is filed as functional. The following applies: 9.37 µM.

The species named for assay [8] is Homo sapiens. Kind of assay: To identify inhibition of the IFN signalling (Jak-Stat) pathway via expression of an eGFP reporter gene under the control of an IFN-stimulated response element (ISRE) containing MxA promoter. It is filed as functional. The following applies: 30 µM.
In assay [9] the target is T4, Tyrosyl-tRNA synthetase, putative (Trypanosoma cruzi (strain CL Brener)) (UniProt Q4DSP6).
T4 sequence (whole entry): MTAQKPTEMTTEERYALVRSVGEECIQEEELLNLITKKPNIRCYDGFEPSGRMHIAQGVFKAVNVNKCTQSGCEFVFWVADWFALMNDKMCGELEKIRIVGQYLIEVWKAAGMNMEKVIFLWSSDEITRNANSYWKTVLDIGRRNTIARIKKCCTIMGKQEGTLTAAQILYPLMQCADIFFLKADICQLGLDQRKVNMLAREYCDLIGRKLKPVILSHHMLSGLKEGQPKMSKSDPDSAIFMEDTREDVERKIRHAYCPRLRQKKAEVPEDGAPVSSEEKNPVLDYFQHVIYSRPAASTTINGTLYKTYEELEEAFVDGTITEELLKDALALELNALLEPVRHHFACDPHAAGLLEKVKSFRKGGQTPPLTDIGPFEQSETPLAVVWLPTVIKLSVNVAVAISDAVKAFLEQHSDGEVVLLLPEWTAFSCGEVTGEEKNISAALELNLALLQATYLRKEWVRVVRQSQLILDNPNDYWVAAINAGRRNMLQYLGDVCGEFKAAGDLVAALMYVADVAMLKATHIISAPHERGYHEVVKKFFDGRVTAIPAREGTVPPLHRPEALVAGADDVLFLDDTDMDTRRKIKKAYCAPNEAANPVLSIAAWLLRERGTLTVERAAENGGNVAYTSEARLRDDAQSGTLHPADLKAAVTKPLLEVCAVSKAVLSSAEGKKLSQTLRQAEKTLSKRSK
The experiment in a line: Trypanosoma cruzi tyrosyl tRNA synthetase (TcYRS) _High Tyrosine SOP. Note: in the data most compounds retested in dose-response had high values. It is filed as functional. The following applies: 30 µM.

Assay [10] addresses T4, Tyrosyl-tRNA synthetase, putative (Trypanosoma cruzi (strain CL Brener)). The experiment in a line: Trypanosoma cruzi tyrosyl tRNA synthetase (TcYRS) SOP. It is filed as functional. Particulars: 30 µM.
Assay [11] addresses Chromo domain-containing protein 1 (Saccharomyces cerevisiae (strain ATCC 204508 / S288c) (Baker's yeast)) (UniProt P32657). The experiment in a line: ScCHD-1 Enzyme Inhibition Assay. Note: in the data most compounds retested in dose-response had high values. Particulars: 30 µM. The assay is classed as functional.

Percent Effect data for eleven compounds are collected here from ChEMBL document CHEMBL3988442, “University of Dundee, Small-Polar-MMV Screening Library” (2021).

For some of these results: Entries with a potency or affinity are not part of this list.

Chain of Sialic acid-binding Ig-like lectin 9 (Homo sapiens) (Q9Y336 whole entry): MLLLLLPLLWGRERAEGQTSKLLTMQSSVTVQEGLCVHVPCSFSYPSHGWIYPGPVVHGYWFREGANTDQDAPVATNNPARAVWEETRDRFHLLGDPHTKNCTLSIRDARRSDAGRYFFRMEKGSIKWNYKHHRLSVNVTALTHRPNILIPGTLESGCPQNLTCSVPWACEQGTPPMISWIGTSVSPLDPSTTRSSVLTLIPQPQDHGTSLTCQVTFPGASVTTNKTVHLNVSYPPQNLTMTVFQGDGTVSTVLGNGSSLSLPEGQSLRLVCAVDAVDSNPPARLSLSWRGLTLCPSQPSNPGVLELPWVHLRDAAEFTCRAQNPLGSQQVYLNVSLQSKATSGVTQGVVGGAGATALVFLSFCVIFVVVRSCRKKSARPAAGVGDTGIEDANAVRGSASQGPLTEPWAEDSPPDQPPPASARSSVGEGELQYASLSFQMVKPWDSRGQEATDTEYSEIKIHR
Chain of Chromo domain-containing protein 1 (Saccharomyces cerevisiae (strain ATCC 204508 / S288c) (Baker's yeast)) (P32657 whole entry, the tested form may be a part): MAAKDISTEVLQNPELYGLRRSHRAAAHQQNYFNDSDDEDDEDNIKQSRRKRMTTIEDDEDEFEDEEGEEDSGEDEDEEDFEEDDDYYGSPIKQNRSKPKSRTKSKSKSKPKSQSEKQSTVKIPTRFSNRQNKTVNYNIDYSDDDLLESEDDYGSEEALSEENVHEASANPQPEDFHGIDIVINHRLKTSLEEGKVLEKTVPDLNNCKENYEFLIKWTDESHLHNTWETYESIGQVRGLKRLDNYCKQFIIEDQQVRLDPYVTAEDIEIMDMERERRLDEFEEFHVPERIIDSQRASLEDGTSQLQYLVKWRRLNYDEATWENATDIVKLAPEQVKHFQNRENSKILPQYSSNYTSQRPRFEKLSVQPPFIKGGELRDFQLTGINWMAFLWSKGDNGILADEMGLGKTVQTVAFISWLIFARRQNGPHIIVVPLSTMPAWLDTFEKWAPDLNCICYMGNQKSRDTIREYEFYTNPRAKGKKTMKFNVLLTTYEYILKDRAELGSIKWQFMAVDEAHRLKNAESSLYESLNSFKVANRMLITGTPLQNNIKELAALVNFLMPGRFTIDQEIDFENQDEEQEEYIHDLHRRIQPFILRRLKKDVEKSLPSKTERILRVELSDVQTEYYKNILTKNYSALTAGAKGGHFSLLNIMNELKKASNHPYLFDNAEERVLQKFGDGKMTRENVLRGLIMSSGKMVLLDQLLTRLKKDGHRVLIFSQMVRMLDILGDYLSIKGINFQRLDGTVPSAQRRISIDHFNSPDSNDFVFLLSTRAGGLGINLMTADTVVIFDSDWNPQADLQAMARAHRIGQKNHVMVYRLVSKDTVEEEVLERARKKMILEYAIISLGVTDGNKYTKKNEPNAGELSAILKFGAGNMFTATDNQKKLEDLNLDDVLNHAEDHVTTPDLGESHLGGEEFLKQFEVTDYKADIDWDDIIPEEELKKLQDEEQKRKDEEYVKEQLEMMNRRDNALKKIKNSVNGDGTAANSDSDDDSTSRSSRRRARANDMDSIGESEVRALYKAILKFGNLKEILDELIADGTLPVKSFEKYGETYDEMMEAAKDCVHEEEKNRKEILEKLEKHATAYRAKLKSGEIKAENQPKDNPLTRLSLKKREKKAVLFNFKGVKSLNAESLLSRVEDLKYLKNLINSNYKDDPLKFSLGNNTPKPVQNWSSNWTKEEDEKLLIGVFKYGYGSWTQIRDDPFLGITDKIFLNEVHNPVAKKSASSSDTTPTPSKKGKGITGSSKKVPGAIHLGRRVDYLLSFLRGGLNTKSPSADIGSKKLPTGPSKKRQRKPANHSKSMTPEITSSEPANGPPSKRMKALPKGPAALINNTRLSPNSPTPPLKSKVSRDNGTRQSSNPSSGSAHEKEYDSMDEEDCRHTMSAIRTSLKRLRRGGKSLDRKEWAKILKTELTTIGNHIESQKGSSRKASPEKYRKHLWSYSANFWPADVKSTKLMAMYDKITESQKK
Chain of Protein translocase subunit SecA (Escherichia coli (strain K12)) (P10408 whole entry): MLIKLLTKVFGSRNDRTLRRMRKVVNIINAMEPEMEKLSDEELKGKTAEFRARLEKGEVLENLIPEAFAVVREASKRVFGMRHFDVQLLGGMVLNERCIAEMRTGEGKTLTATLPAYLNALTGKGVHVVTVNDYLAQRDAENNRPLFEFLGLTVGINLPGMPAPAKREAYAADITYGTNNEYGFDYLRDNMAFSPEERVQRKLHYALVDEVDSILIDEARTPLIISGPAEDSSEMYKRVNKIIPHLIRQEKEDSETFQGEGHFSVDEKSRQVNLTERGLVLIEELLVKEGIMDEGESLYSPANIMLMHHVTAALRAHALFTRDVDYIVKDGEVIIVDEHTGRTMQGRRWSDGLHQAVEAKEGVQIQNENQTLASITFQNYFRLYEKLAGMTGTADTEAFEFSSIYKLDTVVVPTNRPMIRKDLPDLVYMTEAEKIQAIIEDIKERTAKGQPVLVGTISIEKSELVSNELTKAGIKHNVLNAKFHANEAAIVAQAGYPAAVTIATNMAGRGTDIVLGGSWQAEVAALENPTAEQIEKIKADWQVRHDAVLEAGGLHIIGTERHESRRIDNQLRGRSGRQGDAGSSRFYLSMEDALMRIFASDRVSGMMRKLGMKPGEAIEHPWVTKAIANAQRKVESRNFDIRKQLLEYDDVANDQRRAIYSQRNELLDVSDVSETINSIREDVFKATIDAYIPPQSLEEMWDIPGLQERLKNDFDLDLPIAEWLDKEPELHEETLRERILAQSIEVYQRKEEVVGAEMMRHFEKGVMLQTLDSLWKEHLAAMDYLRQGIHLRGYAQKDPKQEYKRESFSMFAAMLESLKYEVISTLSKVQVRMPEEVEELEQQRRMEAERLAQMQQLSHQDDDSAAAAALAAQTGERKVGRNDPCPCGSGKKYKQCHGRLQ

`CCc1nc(C)c(C(=O)NCCNc2cnccn2)s1`: the Percent Effect is -1.34% in assay [1]; 21.1% in assay [2]; -0.0117% in [3]; -1.62% in assay [4]; 1.77% in assay [5]; -1.44% in assay [6]. Besides, the Percent Effect in assay [7] was 15.8%; in assay [8] it was 4.13%; in assay [9], 9.36%; in [10], 25.9%; in assay [11], -8.55%.

As for `CN1CC(=O)N(c2ccsc2)CC12CCN(S(C)(=O)=O)C2` (stereo unspecified), the Percent Effect in [1] was -4.15%; in [2] it was 0%; in assay [3], -4.23%; in [4] it was -4.81%; in assay [5], 6.84%; in assay [6] it was -2.5%. For the same compound, the Percent Effect in assay [7] is 20%; in assay [8], -12.5%; in assay [9] it was 3.96%; in assay [10], 11%; in [11], -0.42%.

As to `CCC(CC)C(CNC(=O)Nc1cc(C)nn1C)N1CCOCC1` (stereo unspecified), the Percent Effect is -4.23% in assay [1]; 17.7% in assay [2]; 3.07% in [3]; -7.11% in assay [4]; 9.54% in [5]; -5.32% in [6]. Moreover, the Percent Effect in assay [7] is 9.75%; in assay [8] it was 4.35%; in assay [9], 8.37%; in assay [10], 11.4%; in assay [11] it was -9.76%.

As to `CCOc1ccnc(N2CCN(C(=O)C(C)(C)C#N)CC2)n1`, the Percent Effect in assay [1] was -5.28%; in assay [2], 15.8%; in assay [3], -6.59%; in assay [4] it was -2.59%; in [5] it was -4.39%; in assay [6] it was 1.8%. In addition, the Percent Effect is 4.99% in assay [7]; 6.24% in assay [8]; 1.48% in [9]; 6.17% in assay [10]; -2.03% in assay [11].

Regarding `CC(C)c1nc(C2CCCN(C(=O)c3ccc4nccn4c3)C2)no1` (stereo unspecified), the Percent Effect was -2.08% in assay [1]; 10.4% in assay [2]; 2.88% in assay [3]; 12.4% in assay [4]; -1.47% in assay [5]; 1.47% in assay [6]. Also, the Percent Effect in assay [7] was 3.15%; in assay [8] it was -11.3%; in assay [9], 1.91%; in [10], 7.06%; in assay [11], -11.9%.

Take `O=C(CCN1C(=O)CCC1=O)Nc1cnn(-c2ccccc2Cl)c1`: the Percent Effect in assay [1] was -6.27%; in assay [2], 10.8%; in assay [3] it was 6.39%; in assay [4], 1.29%; in assay [5], -7.52%; in assay [6], -0.185%. The Percent Effect stood at 5.92% in assay [7]; 20.3% in [8]; 4.95% in assay [9]; 6.1% in assay [10]; 4.56% in assay [11].

As for `Cc1nnc2n1CCN(Cc1csc(-c3ccc(F)cc3)n1)C2`, the Percent Effect was -4.19% in [1]; 5.41% in assay [2]; -2.56% in [3]; 4.19% in assay [4]; 8.26% in assay [5]; -4.62% in assay [6]. Further, the Percent Effect in assay [7] was 5.75%; in [8], 4.35%; in assay [9] it was 3.96%; in assay [10], 15.8%; in assay [11], -6.22%.

Regarding `CC(C)COCC(NC(=O)c1ccccn1)c1ccco1` (stereo unspecified), the Percent Effect was -2.06% in [1]; 13.5% in assay [2]; -1.56% in assay [3]; 0.407% in [4]; 4.62% in [5]; -8.02% in assay [6]. The Percent Effect was 5.04% in assay [7]; 5.29% in [8]; 9.36% in [9]; 16.1% in assay [10]; -8.79% in assay [11].

As to `Cc1cccc2c1cnn2CCCNC(=O)C(C)C`, the Percent Effect was -4.75% in assay [1]; 13% in assay [2]; 0.24% in [3]; 14.3% in assay [4]; 7.96% in assay [5]; -5.52% in [6]. Further, the Percent Effect in assay [7] is 6.16%; in [8], 5.24%; in assay [9], 5.38%; in [10], 11.1%; in [11] it was -0.927%.

For `Cc1nn(C)c(C)c1NC(=O)CCn1ncc2c(C)cccc21`, the Percent Effect in assay [1] is -5.82%; in assay [2] it was 7.79%; in [3] it was 1.49%; in [4] it was 9.37%; in assay [5], 2.85%; in assay [6], 9.65%. For the same compound, the Percent Effect was determined as 13.3% in [7]; 5.45% in assay [8]; 6.45% in assay [9]; 13.6% in assay [10]; 41.5% in assay [11].

With `COCCc1noc(CN(C)C(=O)c2cccc(N3CCCC3=O)c2)n1`, the Percent Effect is -2.59% in assay [1]; -2.53% in assay [2]; 0.707% in assay [3]; 3.91% in [4]; -1.23% in assay [5]; -0.38% in assay [6]. For the same compound, the Percent Effect is -0.246% in assay [7]; -3.22% in [8]; -0.493% in [9]; -3.8% in assay [10]; -1.74% in assay [11].
